Results on 16 compounds are retold here after PubChem BioAssay.

Active and inactive are the calls of the source.

The nature of assay [1]: binders of probe aFSTL3 on microarray, primary screen, stem cell growth factor project, biochemical, small-molecule microarray, fluorescence 635/667 (AID 1064).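 Also: measures binding of the biotinylated anti-FSTL3 antibody to printed compounds.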 The settings on record: higher = more signal.
A short description of assay [2]: binders from COS7 lysate, DM2A8 probe, primary screen, torsin A project, cell lysate, small-molecule microarray, fluorescence 635/667 (AID 1065). The settings on record: higher = more signal, COS7 lysate expressing mutant human TOR1A.
Assay [3] is described as follows: binders of probe aFGF2 on microarray, primary screen, stem cell growth factor project, biochemical, small-molecule microarray, fluorescence 635/667 (AID 1067).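 Also: measures binding of biotinylated aFGF2 protein to printed compounds on slides; z-score merges feature fluorescence and signal-to-noise across triplicate slides.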 Conditions: higher = more signal.
Assay [4] in a line: binders of probe aFGF10 on microarray, primary screen, stem cell growth factor project, biochemical, small-molecule microarray, fluorescence 635/667 (AID 1071).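 Also: score merges 667 nm spot intensity and signal to noise from triplicate slides.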 The settings on record: higher = more signal.
For assay [5], the target named is Neurogenic locus notch homolog protein 2 (Homo sapiens) (UniProt Q04721). In words: Notch2 binders on small-molecule microarrays, primary screen, biochemical, small-molecule microarray, 635 nm fluorescence, stem cell growth factors (AID 1073). Conditions: Notch2 binding, higher = more signal.
Sequence of Neurogenic locus notch homolog protein 2 (Homo sapiens) (Q04721 whole entry, looked up, canonical isoform): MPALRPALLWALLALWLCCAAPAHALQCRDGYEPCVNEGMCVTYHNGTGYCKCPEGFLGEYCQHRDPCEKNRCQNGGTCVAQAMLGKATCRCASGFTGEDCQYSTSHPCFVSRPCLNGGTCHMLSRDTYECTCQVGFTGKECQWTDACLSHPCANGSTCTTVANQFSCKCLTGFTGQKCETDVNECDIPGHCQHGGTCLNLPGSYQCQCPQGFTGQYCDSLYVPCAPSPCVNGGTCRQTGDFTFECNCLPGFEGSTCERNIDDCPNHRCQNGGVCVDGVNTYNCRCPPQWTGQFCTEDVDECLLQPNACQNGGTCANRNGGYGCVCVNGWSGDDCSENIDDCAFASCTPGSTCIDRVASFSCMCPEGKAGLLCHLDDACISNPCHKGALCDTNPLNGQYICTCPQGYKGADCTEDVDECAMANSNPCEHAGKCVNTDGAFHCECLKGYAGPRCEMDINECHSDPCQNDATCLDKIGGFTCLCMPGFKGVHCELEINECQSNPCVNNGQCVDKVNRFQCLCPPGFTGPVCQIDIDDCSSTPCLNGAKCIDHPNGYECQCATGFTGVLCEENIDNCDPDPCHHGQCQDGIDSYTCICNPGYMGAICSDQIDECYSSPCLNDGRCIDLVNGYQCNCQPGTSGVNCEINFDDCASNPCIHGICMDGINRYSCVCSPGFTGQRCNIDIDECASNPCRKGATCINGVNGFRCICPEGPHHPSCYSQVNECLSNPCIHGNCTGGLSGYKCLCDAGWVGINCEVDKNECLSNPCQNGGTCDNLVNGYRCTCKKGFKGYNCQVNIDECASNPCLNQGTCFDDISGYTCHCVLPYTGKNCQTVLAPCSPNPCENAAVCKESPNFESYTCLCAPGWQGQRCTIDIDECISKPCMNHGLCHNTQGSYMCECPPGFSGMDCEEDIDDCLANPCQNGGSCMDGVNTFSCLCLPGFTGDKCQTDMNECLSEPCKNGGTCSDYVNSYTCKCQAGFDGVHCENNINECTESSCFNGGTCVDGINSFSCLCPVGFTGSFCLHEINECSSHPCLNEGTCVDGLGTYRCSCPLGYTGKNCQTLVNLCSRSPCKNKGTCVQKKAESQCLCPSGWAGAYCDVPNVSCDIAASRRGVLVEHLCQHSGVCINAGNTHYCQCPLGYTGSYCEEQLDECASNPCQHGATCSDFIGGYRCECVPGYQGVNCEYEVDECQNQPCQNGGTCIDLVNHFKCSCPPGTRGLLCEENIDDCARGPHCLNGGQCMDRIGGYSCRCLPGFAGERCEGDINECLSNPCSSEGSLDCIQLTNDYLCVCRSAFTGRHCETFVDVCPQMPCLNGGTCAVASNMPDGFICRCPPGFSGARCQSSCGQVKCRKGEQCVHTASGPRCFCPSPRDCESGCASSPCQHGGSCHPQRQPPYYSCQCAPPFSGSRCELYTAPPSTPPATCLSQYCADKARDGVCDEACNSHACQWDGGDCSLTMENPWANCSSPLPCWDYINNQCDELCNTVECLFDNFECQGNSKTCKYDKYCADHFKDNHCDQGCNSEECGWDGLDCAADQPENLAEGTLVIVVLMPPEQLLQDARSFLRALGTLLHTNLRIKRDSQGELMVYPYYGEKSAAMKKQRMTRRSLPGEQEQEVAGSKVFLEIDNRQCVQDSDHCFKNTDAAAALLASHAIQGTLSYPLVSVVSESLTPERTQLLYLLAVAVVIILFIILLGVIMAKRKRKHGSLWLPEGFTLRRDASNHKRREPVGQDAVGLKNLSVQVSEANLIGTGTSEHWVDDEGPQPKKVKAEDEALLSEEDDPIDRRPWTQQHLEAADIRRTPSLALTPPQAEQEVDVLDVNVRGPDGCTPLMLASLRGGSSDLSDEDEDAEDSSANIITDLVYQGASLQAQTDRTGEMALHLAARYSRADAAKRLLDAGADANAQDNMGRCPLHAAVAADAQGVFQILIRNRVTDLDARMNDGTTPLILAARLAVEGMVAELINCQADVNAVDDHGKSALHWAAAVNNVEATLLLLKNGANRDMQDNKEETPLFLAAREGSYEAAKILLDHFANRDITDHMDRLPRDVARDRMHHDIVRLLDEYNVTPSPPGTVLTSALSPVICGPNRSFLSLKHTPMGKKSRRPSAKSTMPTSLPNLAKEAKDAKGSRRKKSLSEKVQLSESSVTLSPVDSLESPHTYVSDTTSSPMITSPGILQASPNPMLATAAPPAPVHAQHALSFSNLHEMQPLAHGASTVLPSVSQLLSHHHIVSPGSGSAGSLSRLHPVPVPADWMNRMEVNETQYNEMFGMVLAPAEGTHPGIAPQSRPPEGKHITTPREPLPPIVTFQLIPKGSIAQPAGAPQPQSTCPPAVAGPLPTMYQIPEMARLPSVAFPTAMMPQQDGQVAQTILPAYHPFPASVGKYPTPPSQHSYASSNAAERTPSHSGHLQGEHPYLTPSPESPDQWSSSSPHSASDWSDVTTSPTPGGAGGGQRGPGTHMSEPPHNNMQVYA
Assay [6] deals with Pro-neuregulin-1, membrane-bound isoform (Homo sapiens) (UniProt Q02297). In words: NRG1 binders on small-molecule microarrays, primary screen, psychiatric disease protein project, biochemical, small-molecule microarray, fluorescence 635/667 (AID 1075).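 Also: score combines 667 nm spot fluorescence with signal to noise.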 Conditions: NRG1 binding, 635 nm fluorescence, higher = more signal.
Sequence of Pro-neuregulin-1, membrane-bound isoform (Homo sapiens) (Q02297 whole entry, looked up, the tested form may be a part, canonical isoform): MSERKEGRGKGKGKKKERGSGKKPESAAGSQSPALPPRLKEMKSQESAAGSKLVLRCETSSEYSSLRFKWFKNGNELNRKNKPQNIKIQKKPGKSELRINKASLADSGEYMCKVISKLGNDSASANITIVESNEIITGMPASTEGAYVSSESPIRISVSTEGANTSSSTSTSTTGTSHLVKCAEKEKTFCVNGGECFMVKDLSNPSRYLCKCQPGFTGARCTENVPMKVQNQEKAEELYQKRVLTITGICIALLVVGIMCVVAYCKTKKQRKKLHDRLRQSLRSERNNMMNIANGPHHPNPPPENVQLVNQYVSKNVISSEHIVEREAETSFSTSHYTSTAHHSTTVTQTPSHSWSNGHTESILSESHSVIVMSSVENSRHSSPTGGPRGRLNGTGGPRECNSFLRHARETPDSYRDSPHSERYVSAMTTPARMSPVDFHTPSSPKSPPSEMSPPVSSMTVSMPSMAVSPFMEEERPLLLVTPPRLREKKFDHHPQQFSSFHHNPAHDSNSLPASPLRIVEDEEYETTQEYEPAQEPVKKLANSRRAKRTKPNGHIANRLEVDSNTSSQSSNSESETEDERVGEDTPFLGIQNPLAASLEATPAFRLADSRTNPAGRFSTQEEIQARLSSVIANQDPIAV
In assay [7] the test system is Neuregulin-1 EGF-like domain. The experiment in a line: binders of neuregulin-1 EGF-like domain, primary screen, biochemical, small-molecule microarray, 635 nm fluorescence (AID 1081).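 Also: binding of the protein to compounds printed on small-molecule microarray slides.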 The settings on record: small-molecule microarray binding, higher = more signal.
Assay [8] is described as follows: FRG1 promoter luciferase signal modulators, primary screen, FRG1 inhibition for FSHD, cell-based, C2C12 myotubes, firefly/Renilla luciferase, luminescence (AID 1084). The settings on record: higher = more signal, called active from +8 up or from −8 down.
Assay [9] is described as follows: binders of probe aFST on microarray, primary screen, stem cell growth factor project, biochemical, small-molecule microarray, fluorescence 635/667 (AID 1086).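 Also: score merges 667 nm fluorescence with signal-to-noise of each printed compound spot.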 Conditions: higher = more signal.
Assay [10] in a line: binders of probe aHhip on microarray, primary screen, stem cell growth factor project, biochemical, small-molecule microarray, fluorescence 635/667 (AID 1087).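 Also: score merges spot fluorescence at 667nm with spot signal to noise ratio.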 Conditions: higher = more signal.

In the case of `COC(=O)[C@@]1(Cc2ccccc2)[C@H]2c3cc(C(=O)N4CCCC4)n(Cc4ccc(C(F)(F)F)nc4)c3C[C@H]2CN1C(=O)c1ccccc1`, the composite z-score worked out at 0.356 in [1]; 1.74 in assay [2]; 0.237 in [3]; 0.747 in [4]; 1.54 in assay [5]; 1.98 in [6]. Further, the figures for the composite z-score in assay [7], in assay [9] and in [10] were 1.37, 2.11 and 0.0858, respectively. Moreover, the z-score in assay [8] was 0.419 (inactive).
Turning to `C=C(CCCC)C(=O)CC[C@H](OC(=O)c1cccnc1)c1ccc(CO)o1`, the composite z-score in assay [1] is -0.426; in assay [2] it was 1.08; in assay [3], -0.0752; in [4], 0.797; in [5], 0.816; in assay [6], 0.407. Besides, the composite z-score in assay [7] is 1.23; in assay [9], 0.606; in assay [10], -0.134. In addition, the z-score in assay [8] is -0.0577 (inactive).
Take `C=CC[C@]1(C(=O)NCc2ccccc2)COC(c2ccc(OCCCO)cc2)=N1`: the composite z-score was 2.17 in assay [1]; 2.12 in assay [2]; -0.008 in assay [3]; -0.588 in assay [4]; -0.813 in assay [5]; 1.09 in assay [6]. The composite z-score in assay [7] is 0.521; in assay [9], 0.946; in assay [10] it was -0.335. In addition, the z-score in assay [8] was 0.235 (inactive).
For the compound `COc1ccc([Si](C)(C)[C@H]2[C@H](CCn3cc([C@H](O)c4ccccc4)nn3)O[C@@]3(C(=O)N(c4ccccc4)c4ccccc43)[C@@H]2C)cc1`, the composite z-score in assay [1] is -0.0662; in assay [2] it was -0.125; in assay [3] it was -0.137; in assay [4], 0.0529; in [5], -0.0554; in [6], 0.44. The composite z-score in assay [7] was 0.248; in [9] it was -0.0512; in [10], -0.236. Further, the z-score in [8] is -0.805 (inactive).
In the case of `CCOC(=O)C[C@H]1[C@H](OC(=O)Cc2ccc3c(c2)OCO3)[C@@H](NC(=O)c2ccccc2)c2cc(OCCCO)ccc2N1C(=O)Cc1ccc(OC)cc1`, the composite z-score is -0.483 in assay [1]; 0.147 in assay [2]; -0.0038 in [3]; 0.306 in assay [4]; 0.523 in assay [5]; 0.726 in assay [6]. Moreover, the figures for the composite z-score in assay [7], in assay [9] and in assay [10] were 0.049, -0.249 and -0.261, respectively. For the same compound, the z-score in assay [8] is -2.56 (inactive).
Take `Cc1ccc(S[C@]2(C(=O)NCC(F)(F)F)CC(=O)N(C3CCCCC3)[C@@H]2c2ccc(CO)cc2)cc1`: the composite z-score in [1] is 0.169; in assay [2], 0.148; in [3] it was -0.129; in assay [4] it was 0.116; in [5] it was -0.426; in assay [6] it was 1.66. Moreover, the composite z-score is 0.631 in assay [7], 0.387 in assay [9] and -0.271 in assay [10]. Moreover, the z-score in assay [8] was -2.21 (inactive).
With `CCCCC(=C=CC[C@@H](O)c1ccc(OCCO)cc1)C[C@@H](O)c1ccccn1`, the composite z-score in assay [1] was -0.0136; in assay [2], 1.23; in [3], -0.0473; in assay [4], 0.314; in [5], 0.0751; in assay [6], 0.0517. Besides, the figures for the composite z-score in assay [7], in assay [9] and in [10] were 1.15, 0.111 and 0.16, respectively. Further, in assay [8], the z-score is -0.838 (inactive).
Regarding `CCOC(=O)C1=CC[C@@H](c2ccc(F)cc2)N(S(=O)(=O)c2ccc(C)cc2)[C@H]1c1ccc([N+](=O)[O-])cc1`, the composite z-score in assay [1] was -0.283; in assay [2] it was -0.237; in assay [3], -0.0277; in [4] it was 0.639; in assay [5], 1.26; in assay [6] it was 1.1. The figures for the composite z-score in assay [7], in assay [9] and in assay [10] were 1, 0.919 and -0.0645, respectively. Besides, in assay [8], the z-score was -0.507 (inactive).
On to `CN(C)C(=O)[C@]1(Cc2ccccc2CN=[N+]=[N-])N=C(c2ccc(OCCCO)cc2)O[C@@H]1c1ccccc1N=[N+]=[N-]`, for which the composite z-score turned out to be 0.168 in assay [1]; 0.142 in assay [2]; 0.117 in assay [3]; 0.41 in assay [4]; 1.49 in assay [5]; 1.85 in [6]. Also, the composite z-score is 1.22 in [7], 1.22 in assay [9] and -0.264 in assay [10]. Further, the z-score in [8] is -1.04 (inactive).
For the compound `CC#CCO[Si](C#CCCCCCC)(C(C)C)C(C)C`, the composite z-score in assay [1] is 1.3; in assay [2], -0.134; in assay [3], -0.24; in assay [4], -1.16; in [5] it was -1.9; in [6], -0.353. Besides, the composite z-score was 0.439 in assay [7], -1.3 in assay [9] and -0.341 in assay [10]. Further, the z-score in assay [8] was -0.524 (inactive).
For the compound `CCCC[C@@H]1C[C@H]1[C@@H](NC(=O)c1ccc(C(F)(F)F)cc1)c1ccc(C(=O)OC)cc1`, the composite z-score is 1.54 in assay [1]; 2.4 in [2]; 0.589 in [3]; 0.769 in assay [4]; 0.587 in assay [5]; 0.311 in [6]. In addition, the composite z-score was 0.0521 in assay [7], 0.568 in assay [9] and 2.46 in assay [10]. The z-score in assay [8] was -2.69 (inactive).
Regarding `CC(C)C(=C=CC[C@@H](O)c1cccc(OCCO)c1)CCO`, the composite z-score in assay [1] is -0.226; in assay [2], 0.17; in assay [3] it was -0.085; in assay [4] it was 0.742; in assay [5], 0.271; in assay [6], -0.163. The composite z-score was 0.364 in [7], 0.321 in [9] and 0.0505 in assay [10]. In addition, the z-score in assay [8] was -0.202 (inactive).
For `C=CCN1C(=O)[C@]2(O[C@H](CCO)[C@@H]([Si](C)(C)c3ccc(OC)cc3)[C@@H]2C)c2ccccc21`, the composite z-score is -0.277 in assay [1]; -0.313 in assay [2]; -0.144 in assay [3]; -0.314 in assay [4]; -0.599 in assay [5]; 0.174 in [6]. For the same compound, the composite z-score in assay [7] was 0.122; in assay [9], -0.488; in assay [10], -0.0933. Moreover, the z-score in assay [8] is -3.89 (inactive).
For `CC[C@H](C)C(=O)O[C@H]1CC[C@]2(C)C3=C(CCC2C1(C)C)[C@]1(C)CC[C@H]([C@H](C)CCCC(C)C)[C@@]1(C)CC3` (stereo not given in full), the composite z-score was -0.598 in assay [1]; 0.191 in [2]; -0.0691 in assay [3]; 0.332 in assay [4]; 0.414 in assay [5]; 0.0345 in assay [6]. Besides, the composite z-score stood at 0.966 in assay [7], 0.0889 in assay [9] and 0.315 in assay [10]. The z-score in assay [8] is 0.169 (inactive).
`C=CCC(OC(C)=O)[C@@H]1[C@@H](N(Cc2cc3ccccc3o2)C(=O)Cc2ccc(OC)cc2)c2cc(OCCCO)ccc2N1C(=O)Cc1ccc2ccccc2c1` (stereo not given in full): the composite z-score in [1] is 0.0169; in [2], -0.94; in assay [3], -0.0348; in assay [4], -0.377; in assay [5], -0.368; in assay [6], -0.359. For the same compound, the composite z-score in [7] stood at 0.331; in assay [9] it was 0.0598; in assay [10], 0.0505. The z-score in assay [8] was -0.906 (inactive).
`C=C(COC)/C(=C/C[C@H](OC(=O)c1ccncc1)c1cccc(OCCO)c1)c1cnc2ccccc2c1`: the composite z-score is -0.125 in assay [1]; 0.544 in assay [2]; -0.103 in assay [3]; 0.427 in assay [4]; 1.41 in assay [5]; 1.3 in [6]. Further, the composite z-score in assay [7] was 1.28; in assay [9], 0.841; in assay [10], -0.134. Besides, the z-score in assay [8] is 2.63 (inactive).
